Source: PubChem BioAssay AID686979 (National Center for Advancing Translational Sciences (NCATS), 2013)
About 50,000 (12%) of roughly 420,000 compounds were called active. Roughly 26% stayed inconclusive and do not appear here. Only a selection was taken, and actives are over-represented in it overall. A number with no mark means an inactive call. The call rests on the fitted dose curve; in most records, active means well fitted inhibition curve with a large enough effect; inconclusive means small, poorly fitted or top-dose-only effect; inactive means flat fitted curve, though single readings scatter.

Assay: qHTS for Inhibitors of human tyrosyl-DNA phosphodiesterase 1 (TDP1): qHTS in cells in presence of CPT; further: nearly all actives have a fitted effect of over 55% in size
Details: chicken DT40 Tdp1-/-;hTDP1 cells + 20 nM CPT, ATP luminescence, 48 h; series mostly up to 46.2 µM; activity change, negative = growth inhibition: at the top concentration
Method in brief: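 Chicken DT40 Tdp1-/- cells complemented with human TDP1, 400 cells/well, exposed to compounds plus 20 nM camptothecin for at least 48 h at 37 C; viability read as ATP content by CellTiter-Glo luminescence.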
On the % scale 0 is the no-effect control and ±100 the full control effect; potency means the concentration at half of the fitted maximal effect.

| Structure (SMILES) | activity change, negative = growth inhibition | Potency |
| --- | --- | --- |
| COc1ccc(CC(=O)N2CC(=O)Nc3ccc(Br)cc3C2c2ccc(F)cc2)cc1OC (stereo unspecified) | – | 16.4 µM (active) |
| COC(=O)[C@H](C)NC(=O)Nc1ccc(OC(F)(F)F)cc1 | 9.83% | – |
| Cc1ccc(SCCC(=O)OCC(=O)Nc2ncc(Cl)cc2Cl)cc1 | -22.8% | – |
| CCCCCn1c(CCCNC(=O)c2ccccc2OC)nc2ccccc21 | – | 20.6 µM (active) |
| CCN(CC)c1nc(-c2ccccc2)cc(C(F)(F)F)c1C#N | -4.95% | – |
| COc1cccc(NC(=O)COc2cc(C)cc3oc(=O)cc(C)c23)c1 | -0.0121% | – |
| Cc1ccc(S(=O)(=O)c2c(COC(=O)c3cccc(Cl)c3)c(-c3ccccc3)nn2C)cc1 | – | 23.1 µM (active) |
| COc1ccc(-n2ncc3c2CC(C)(C)CC3NC(=O)CCc2c(C)noc2C)cc1 (stereo unspecified) | -14.8% | – |
| CCOCCCNC(=O)c1ccc(CS(=O)(=O)c2cccc(C(F)(F)F)c2)o1 | -0.971% | – |
| CCC(CC)C(=O)Nc1c2c(nn1-c1ccc(C)cc1)CS(=O)(=O)C2 | -16.7% | – |
| O=C(CCc1ccccc1)Nc1ncc([N+](=O)[O-])s1 | – | 20.6 µM (active) |
| Cc1cc(NC(=O)C(C)N2C(=O)c3ccccc3S2(=O)=O)no1 (stereo unspecified) | 13% | – |
| CCN1CCC2(CC1)N=C(c1ccc(F)cc1)C(=S)N2C(=O)c1ccc(C)cc1 | – | 8.2 µM (active) |
| CC(C)=N/N=C1/NC(=O)C(Cc2ccccc2)S1 (stereo unspecified) | 8.07% | – |
| O=c1[nH][nH]c(=O)c2cc(N3CCCC3)ccc12 | 5.12% | – |
| Cc1ccc(S(=O)(=O)N(CC(O)CN2C(=O)NC(C)(C)C2=O)c2cccc([N+](=O)[O-])c2)cc1 (stereo unspecified) | -5.2% | – |
| O=C(Nc1nnc(-c2ccc(F)cc2)s1)c1c(F)cccc1Cl | -17.1% | – |
| CC1C(=O)C(C)C(c2ccc(O)cc2)NC1c1ccc(O)cc1 (stereo unspecified) | – | inactive |
| CCOC(=O)c1ccc2[nH]c3c(c2c1)CCCC3NC=O (stereo unspecified) | -24.5% | – |
| Cc1cc(NC(=O)Nc2ccc(Cl)cc2)n(-c2ccccc2)n1 | 1.8% | – |
| Cc1nc([N+](=O)[O-])cn1CC(=O)Nc1ccc2c(c1)OCO2 | 29% | – |
| CN1CCN(CCNC(=O)Nc2ccccc2[N+](=O)[O-])CC1 | 1.85% | – |
| CN1CCN(c2ccc(NC(=O)c3ccccc3)cc2)CC1 | 0.495% | – |
| Cc1cc2c(cc1C)NC(c1ccccn1)C1=C(CC(C)(C)CC1=O)N2 (stereo unspecified) | – | inactive |
| N#CCCN(C(=O)Nc1ccc(Cl)c(Cl)c1)C1CCCCC1 | -21.7% | – |
| C=CCOc1cccc(C2C(C(=O)c3ccc(C)o3)=C(O)C(=O)N2CCN2CCOCC2)c1 (stereo unspecified) | -22.3% | – |

| Structure (SMILES) | activity change, negative = growth inhibition | Potency |
| --- | --- | --- |
| COc1ccccc1N1CCN(CC(=O)NC(=O)NCc2ccco2)CC1 | -0.174% | – |
| COc1ccc(O)c(C(=O)c2cnc3c(c2)c(-c2ccc(F)cc2)c(C#N)c(=O)n3C)c1 | -34.5% | – |
| COc1ncc2nc(-c3ccc(Cl)cc3)c(=O)n(-c3ccccc3)c2n1 | 29% | – |
| CC(C)OC(=O)C(C#N)c1nc2ccccc2nc1N1CCN(Cc2ccccc2)CC1 (stereo unspecified) | – | 23.1 µM (active) |
| CCOC(=O)c1ccc(NC(=O)c2c(N)n(C)c(=O)[nH]c2=O)cc1 | -12.4% | – |
| COc1cccc(-c2cnc(C(O)c3ccccc3OC)[nH]2)c1 (stereo unspecified) | -15.6% | – |
| Cc1ccc2c(C)nc(N3CCCC(C(=O)NC(C)(C)CO)C3)nc2c1 (stereo unspecified) | -5.72% [at 9.04 µM] | – |
| CC(NC(=O)CN(C)S(=O)(=O)c1ccc(F)cc1)C1CC2CCC1C2 (stereo unspecified) | -15.7% | – |
| O=C(COC(=O)c1ccncc1)c1ccccc1 | -3.52% | – |
| CCOc1ccc(-n2c(O)c(/C=N/Nc3nnc(C)c(=O)[nH]3)c3ccccc3c2=O)cc1 | – | 0.651 µM (active) |
| O=C(Nc1ccc(Oc2ccccc2)cc1)C1CCN(S(=O)(=O)c2ccc(Cl)cc2)CC1 | -17.6% | – |
| CCCCn1c(N)c(N(CCC(C)C)C(=O)COC(=O)c2cccnc2OCC)c(=O)[nH]c1=O | -10.1% | – |
| CC(=O)Nc1c2c(nn1-c1cccc(C)c1)CSC2 | -12.1% | – |
| Cc1cccc(C(=O)Nc2ccc3c(c2)C(=O)N(CC(C)C)C3=O)c1 | -28.1% | – |
| O=C(NNC(=O)C(O)c1ccccc1)NC1CCCCC1 (stereo unspecified) | -10.7% | – |
| Cn1cc(C(=O)c2ccc(Cl)cc2Cl)cc1C(=O)NN | -12% | – |
| CC(C)N1C[C@@H](NCc2ccccc2O)C[C@H]1C(=O)N1CCN(c2cccc(C(F)(F)F)c2)CC1 | -8.03% [at 9.04 µM] | – |
| COc1cc(OC)cc(-c2c(C#Cc3ccsc3)c3cc(-c4ccc(SC)cc4)ccc3n2C)c1 | -8.14% | – |
| COCC(=O)N1CCCC(C(=O)c2ccc(C(F)(F)F)cc2)C1 (stereo unspecified) | -21.2% | – |
| O=C(CN1CCN(C2CCCCC2)CC1)Nc1ccccc1N1CCCCC1 | – | 29.1 µM (active) |
| COc1cccc(NC(=S)NC(=O)c2c(Cl)c(C)nn2C)c1 | 3.79% | – |
| CCC1CCCCN1S(=O)(=O)Cc1ccccc1Cl (stereo unspecified) | -0.993% | – |
| Cc1csc[n+]1CCC1CCCCC1 | – | 20 µM (active) |
| CCCc1c(C(=O)O)cnn1-c1ccc(Cl)cc1 | 4.33% | – |
| O=C(O)CCC(=O)Nc1ccc(OCC2CCCO2)cc1 (stereo unspecified) | 19.8% | – |
